The target in the test is PUM1 PUF domain R1-KVV (Homo sapiens, UniProt Q14671 828-1176, S863K;R864V;Q867V). Put plainly: yeast three-hybrid, YBZ-1, SC-Leu-His + 0.5 mM 3-AT, 4 days. The note with it: tags: N-Gal4 AD-HA kept; label: inside an RPR1-promoter hybrid RNA with tandem MS2 sites; ssRNA. Put shortly: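 The interaction score is the log change in how often each variant appears, from input to selection. Frequencies came from PCR-amplified, Illumina-sequenced repeat regions of Pumilio-1 PUF domain libraries grown in strain YBZ-1 (LexA–MS2 coat fusion, HIS3 reporter) alongside matching RNA elements. Input plates were SC-Leu and selection plates were SC-Leu-His + 0.5 mM 3-AT, each for four days, and the log2 calculation used a pseudocount of 1 where a variant was absent.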
Chain of PUM1 PUF domain R1-KVV (Q14671 828-1176 S863K/R864V/Q867V): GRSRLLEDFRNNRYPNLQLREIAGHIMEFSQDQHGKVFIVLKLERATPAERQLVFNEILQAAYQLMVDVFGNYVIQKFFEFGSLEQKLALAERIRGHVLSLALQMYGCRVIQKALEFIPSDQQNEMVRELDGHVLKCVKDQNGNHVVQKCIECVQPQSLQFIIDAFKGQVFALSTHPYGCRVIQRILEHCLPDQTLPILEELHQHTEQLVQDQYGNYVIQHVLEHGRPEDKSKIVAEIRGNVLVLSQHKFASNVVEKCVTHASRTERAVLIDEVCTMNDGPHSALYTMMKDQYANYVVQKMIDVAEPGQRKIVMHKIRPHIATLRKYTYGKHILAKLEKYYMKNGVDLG
On to “GGCUAGAACUAGUGGAUCCCCCGGCGCCCGGCGGCUCGAGCCCGGGUAAGUGUAAAUCGUCUGCAUGCCGCCGGGCGCCAUGCCUGCAGGUCGACUCUAGAAAACAUG”, for which the binding signal was 5.35 log2 enrichment (interaction score).

With “GGCUAGAACUAGUGGAUCCCCCGGCGCCCGGCGGCUCGAGCCCGGGUAAGUGUAAAUUGUCUGCAUGCCGCCGGGCGCCAUGCCUGCAGGUCGACUCUAGAAAACAUG”, the binding signal was 5.82 log2 enrichment (interaction score).

In the case of “GGCUAGAACUAGUGGAUCCCCCGGCGCCCGGCGGCUCGAGCCCGGGUAAGUGUAAAUGGUCUGCAUGCCGCCGGGCGCCAUGCCUGCAGGUCGACUCUAGAAAACAUG”, the binding signal is 1.3 log2 enrichment (interaction score).

The values above are taken from PMC8384837, “Expanding the binding specificity for RNA recognition by a PUF domain”.
